The campaign covered roughly 390,000 compounds. About 17,000 (4.4%) were called active. Entries that show only a call come without a potency. Roughly 8% stayed inconclusive and do not appear here. The sample holds actives, similar compounds and a random draw of the others, so the mix is not that of the screen. Calls follow the shape of the dose curve; as a rule, active = well fitted inhibition curve with a large enough effect; inconclusive = small, poorly fitted or top-dose-only effect; inactive = no such curve, though single readings can be large or run the other way.
Potency is read from the fitted curve at half-maximal effect.

In the assay the target is Lysine-specific demethylase 4A (Homo sapiens) (UniProt O75164). As to the kind of experiment: qHTS Assay for Inhibitors of JMJD2A-Tudor Domain. Also: nearly all actives have a fitted effect of over 50% in size. As to conditions: AlphaScreen JMJD2A-Tudor / H3K4me3 peptide binding; series mostly up to 114 µM.
Chain of Lysine-specific demethylase 4A (Homo sapiens) (O75164 whole entry, looked up, the tested form may be a part): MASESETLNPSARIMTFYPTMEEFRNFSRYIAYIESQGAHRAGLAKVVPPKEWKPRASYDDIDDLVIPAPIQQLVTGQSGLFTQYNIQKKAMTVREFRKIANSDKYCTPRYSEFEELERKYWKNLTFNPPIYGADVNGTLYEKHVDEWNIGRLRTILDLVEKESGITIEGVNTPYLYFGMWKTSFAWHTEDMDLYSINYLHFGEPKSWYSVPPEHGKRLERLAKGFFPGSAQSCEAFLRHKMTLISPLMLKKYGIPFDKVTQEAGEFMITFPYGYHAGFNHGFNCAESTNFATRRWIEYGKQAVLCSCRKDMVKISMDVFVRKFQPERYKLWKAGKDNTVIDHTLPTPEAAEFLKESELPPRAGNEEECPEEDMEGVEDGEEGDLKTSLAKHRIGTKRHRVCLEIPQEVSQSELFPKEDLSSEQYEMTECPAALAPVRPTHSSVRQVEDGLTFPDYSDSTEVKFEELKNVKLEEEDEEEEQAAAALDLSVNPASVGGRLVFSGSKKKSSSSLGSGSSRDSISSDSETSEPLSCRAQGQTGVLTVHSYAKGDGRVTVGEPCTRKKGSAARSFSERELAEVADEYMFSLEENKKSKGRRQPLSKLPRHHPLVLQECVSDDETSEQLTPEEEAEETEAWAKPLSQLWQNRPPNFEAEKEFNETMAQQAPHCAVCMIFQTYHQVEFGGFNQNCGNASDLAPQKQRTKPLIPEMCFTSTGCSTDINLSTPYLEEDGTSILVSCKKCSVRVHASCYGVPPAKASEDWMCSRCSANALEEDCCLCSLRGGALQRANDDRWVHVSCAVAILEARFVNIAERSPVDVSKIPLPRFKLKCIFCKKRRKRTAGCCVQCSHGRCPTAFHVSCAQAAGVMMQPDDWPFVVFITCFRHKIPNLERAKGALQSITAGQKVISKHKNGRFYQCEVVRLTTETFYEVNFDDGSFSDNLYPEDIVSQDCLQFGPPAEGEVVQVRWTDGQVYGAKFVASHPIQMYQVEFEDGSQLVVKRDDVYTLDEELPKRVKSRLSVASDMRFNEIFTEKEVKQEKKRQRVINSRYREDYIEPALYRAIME
In the case of `COc1cccc(NC(=O)C(=O)NCC(c2ccc3c(c2)OCO3)N2CCN(C)CC2)c1` (stereo not drawn), the Potency result is “inactive”.

`Cc1ncc(CO)c(/C=N/NC(=O)c2cccc(S(=O)(=O)N3CCCC3)c2)c1O`: the Potency is 22.4 µM (active).

As for `O=C(NC1=CC(=O)c2ccccc2C1=O)c1ccccc1`, the Potency was 20 µM (active).

In the case of `COc1ccc(-c2cc(C(=O)NCc3cc(OC)c(OC)c(OC)c3)[nH]n2)cc1`, the Potency entry is “inactive”.

For the compound `COc1ccc(-n2nc(C(=O)NCCc3ccc(Cl)cc3)c3c4ccccc4n(C)c3c2=O)cc1Cl`, the Potency result was “inactive”.

As to `CCOc1cc(C2C(C(=O)Nc3ccc(OC)cc3)=C(C)Nc3nc(SC)nn32)ccc1O` (stereo not drawn), the Potency result is “inactive”.

Regarding `CCCCC1(C(=O)OCC)NC(c2ccc(O)cc2)C2C(=O)N(c3ccccc3)C(=O)C21` (stereo not drawn), the Potency was 28.2 µM (active).

For the compound `Cc1cc(C)cc(OC(C)C(=O)Nc2nc3c(s2)CCCC3)c1` (stereo not drawn), the Potency result is “inactive”.

Regarding `O=C(NC(=O)c1ccccc1)Nc1ccccc1O`, the Potency result is “inactive”.

Regarding `Cc1ccc(-n2c(C)cc(C(=O)CSc3nnc4ccccn34)c2C)cc1`, the Potency entry is “inactive”.

Take `O=c1nc(NO)ccn1C1CCCO1` (stereo not drawn): the Potency was 8.91 µM (active).

Take `O=C(O)c1ccccc1N=N/C(=N/Nc1cc(S(=O)(=O)O)ccc1O)c1ccccc1`: the Potency was 12.6 µM (active).

For the compound `COc1ccc(CNC(=O)C2=Cc3cccc(OC)c3OC2)cc1OC`, the Potency entry is “inactive”.

`COc1ccc(C2C(=O)N(C3CCCCCC3)CC(=O)N2CCc2ccc(Cl)cc2)cc1OC` (stereo not drawn): the Potency result was “inactive”.

`CC(NS(=O)(=O)c1ccc(OCC(=O)N2CCCC2)cc1)c1ccccc1` (stereo not drawn): the Potency result was “inactive”.

`COc1ccc(OC)c2sc(N3CCN(C(=O)C4COc5ccccc5O4)CC3)nc12` (stereo not drawn): the Potency entry is “inactive”.

With `O=C(N[C@@H](Cc1ccccc1)C(=O)OCc1ccccc1)c1nc[nH]c1C(=O)NC1CCNCC1`, the Potency result was “inactive”.

Take `COc1ccccc1-n1ccnc1SCC(=O)NC(C)(C)C`: the Potency result is “inactive”.

For `O=C1CC(c2ccccc2)CC2=C1C(c1ccco1)n1nc(C(F)(F)F)nc1N2` (stereo not drawn), the Potency result was “inactive”.

`CCOc1ccc(CCNC(=O)CN(c2ccc(C)cc2)S(=O)(=O)N(C)C)cc1OCC`: the Potency entry is “inactive”.

Consider `COc1cccc(C(=O)NC2(C(F)(F)F)C(=O)Nc3c2c(=O)[nH]c(=O)n3-c2ccc(C)cc2)c1` (stereo not drawn), for which the Potency entry is “inactive”.

For `COc1cccc(-c2nc(S(=O)(=O)c3ccc(C)cc3)c(NCc3ccccc3)o2)c1`, the Potency result is “inactive”.

As to `COc1ccc(/C=N/NC(=O)C2CC2)c(OC)c1OC`, the Potency result is “inactive”.

For `COc1ccccc1-c1cc(C(F)(F)F)nc(S(=O)(=O)CCCC(=O)Nc2ccc(F)cc2F)n1`, the Potency entry is “inactive”.

Turning to `O=C(CCCCn1c(=O)c2ccccc2n(CC(=O)Nc2cccc(C(F)(F)F)c2)c1=O)NCc1ccc2c(c1)OCO2`, the Potency result was “inactive”.

Regarding `CC(=O)c1ccc(NC(=O)C2CCN(S(=O)(=O)c3c(C)noc3/C=C/c3ccc(C)cc3)CC2)cc1`, the Potency entry was “inactive”.

As for `OC(COc1ccccc1)CN1CCN(c2cccc(Cl)c2)CC1` (stereo not drawn), the Potency entry was “inactive”.

`COc1ccc(NC(=O)c2cc3cc(C)ccc3n2C)cc1`: the Potency entry was “inactive”.

Turning to `COc1ccccc1CNC(=O)c1ccc(-n2c(C)cc3c2CCCC3)cc1`, the Potency result is “inactive”.

Turning to `COCCNC(=O)c1ccc2c(c1)N(Cc1cccc(Cl)c1)C(=O)c1ccccc1S2(=O)=O`, the Potency entry is “inactive”.

`COc1ccc(CNC(=O)COCc2cc(-c3cccs3)on2)cc1OC`: the Potency entry was “inactive”.

On to `CCCn1ccc2c(OCC(=O)NCc3ccc(F)cc3)cccc2c1=O`, for which the Potency entry was “inactive”.

As to `COc1ccc(-c2cccc(NS(=O)(=O)c3cc(C)c(OC)c(C)c3C)c2)nn1`, the Potency entry was “inactive”.

On to `Cc1cc2n(n1)C(c1cc(C(C)(C)C)c(O)cc1O)Nc1ccccc1-2` (stereo not drawn), for which the Potency result was “inactive”.

Take `CCOc1ccccc1NC(=O)c1ccc2c(c1)CCN2S(=O)(=O)c1ccc(C)cc1`: the Potency result was “inactive”.

Regarding `Cc1cc([N+](=O)[O-])ccc1NS(=O)(=O)c1ccccc1`, the Potency result is “inactive”.

Take `O=C(c1ccc(Cl)cc1)n1nc(-c2cccnc2)nc1NCc1ccc(F)cc1`: the Potency entry was “inactive”.

Take `Cc1ccccc1Nc1c(-c2ccccc2)nc2ncccn12`: the Potency result is “inactive”.

`Cc1ccc(C(=O)NC2CCN(C#N)CC2)cc1`: the Potency result is “inactive”.

Take `CCOC(=O)c1cc(-c2ccc(OC)c(S(=O)(=O)Nc3ccc(OC)cc3OC)c2)on1`: the Potency result was “inactive”.

In the case of `Cc1ccc(CNC(=O)CCc2c(C)nn(-c3ccc(N4CCCC4)nn3)c2C)cc1`, the Potency result was “inactive”.

Consider `Cc1ccc(-n2cnc3cc(C(=O)NCCC4=CCCCC4)ccc32)cc1Cl`, for which the Potency entry was “inactive”.

For `O=[N+]([O-])c1ccccc1S(=O)(=O)Nc1cccc2cccnc12`, the Potency was 56.2 µM (active).

Consider `Cc1cc(/C=C(/C#N)C(=O)Nc2ccc(Cl)cc2)c(C)n1-c1cccnc1`, for which the Potency entry is “inactive”.

For `CC(=O)NC(c1cccs1)c1cc(Cl)c2cccnc2c1O` (stereo not drawn), the Potency result is “inactive”.

Consider `COc1ccc(C)cc1-n1nnnc1SCc1nc2ccccc2c(=O)[nH]1`, for which the Potency entry was “inactive”.

Take `CN(CC(=O)Nc1ccc(N2CCOCC2)cc1)CC(=O)Nc1ccccc1[N+](=O)[O-]`: the Potency entry is “inactive”.

Take `O=C(CN1CCN(c2ccc(O)cc2)CC1)Nc1ccc(-c2ccccc2)cc1`: the Potency was 50.1 µM (active).

On to `CCOc1ccccc1NC(=O)Cn1nnc(C(=O)Nc2ccc(C)c(C)c2)c1N`, for which the Potency result is “inactive”.

Turning to `Cc1cccc(NC(=O)CSC(N)=O)c1C`, the Potency result is “inactive”.

On to `O=C(COc1ccccc1F)Nc1nc(-c2ccccn2)cs1`, for which the Potency is 79.4 µM (active).

Consider `COc1ccc(S(=O)(=O)NCC(c2ccc(N(C)C)cc2)N2CCc3ccccc32)cc1OC` (stereo not drawn), for which the Potency was 22.4 µM (active).

Regarding `COc1ccccc1NC(=O)CN1C(=O)c2ccccc2Sc2ccc(C(=O)N3CCCC3)cc21`, the Potency result was “inactive”.

For `COc1ccc2c(c1OC)C(=O)N(c1ncn[nH]1)C2`, the Potency is 39.8 µM (active).

In the case of `COc1cccc(CNC(=O)Cn2c(=O)c3cccn3c3ccc(F)cc32)c1OC`, the Potency result is “inactive”.

Take `COc1ccc2cc(CNc3ccc(OC)c(OC)c3)c(=O)n(CC(=O)Nc3ccccc3F)c2c1`: the Potency result is “inactive”.

With `COc1ccc(Cl)cc1N(C)C(=O)c1cc2c(=O)oc3ccc(C)cc3c2s1`, the Potency result was “inactive”.

Consider `CCOC(=O)c1scc(-c2ccc(C)cc2)c1S(=O)(=O)Nc1cc(C)ccc1C`, for which the Potency result was “inactive”.

With `CCCS(=O)(=O)C(=C1Nc2ccccc2N1)S(=O)(=O)CCC`, the Potency result is “inactive”.

Take `Cc1ccc(C)c(CNC(=O)c2cc3ccccn3n2)c1`: the Potency entry was “inactive”.

In the case of `CCOC(=O)C1CCCN(C(=O)c2ccc3c(c2)sc2nc(-c4ccc(CC)cc4)cn23)C1` (stereo not drawn), the Potency result was “inactive”.

On to `Cc1ccc(-n2ncc(C(=O)N(C)Cc3ccccc3)c2-n2cccc2)cc1`, for which the Potency result was “inactive”.

Turning to `CNS(=O)(=O)c1ccc(NC(=O)C2CC(=O)N(c3ccc(Cl)cc3)C2)cc1` (stereo not drawn), the Potency is 56.2 µM (active).

For the origin of these results see PubChem BioAssay AID504339 (National Center for Advancing Translational Sciences (NCATS), 2011).
